Consider three compounds from PubChem BioAssay.

Experiment [1] in a line: stimulators of nuclear beta-catenin in C2C12, primary screen, imaging, WNT3A-conditioned medium, mouse C2C12, NPC library (AID 1117326; in the data active = nuclear beta-catenin stimulation mostly above about 4.2%, no sharp cut-off; inactive = mostly below about 10%). The following applies: stronger effect = higher value.
Experiment [2] can be described thus: stimulators of insulin release from INS-1E, primary screen, cell-based, 5 mM glucose, NPC library (AID 1117329;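 active = compound raises insulin release from rat beta cells at 5 mM glucose, no numeric limit stated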). To be noted: rat INS-1E insulin secretion, at 10 µM, stronger effect = higher value.
Experiment [3] is described as follows: growth inhibition of GSK3B-pretreated HCT116 cells – cell-based, CellTiter-Glo, 0.2 to 20 µM (AID 1117336;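 active = compounds lowering colon cancer cell viability after pretreatment blocking the GSK3B kinase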). The following applies: HCT116 viability after GSK3B inhibitor, at 20 µM, stronger effect = higher value. Background: In ATP-based viability assays light output follows the ATP content of the culture.
Experiment [4] can be described thus: inhibition of endothelial tube formation, primary screen, imaging, VEGF stimulated, CD31 staining, tube area, NPC library (AID 1117340;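 active = compound that reduces growth-factor-driven endothelial tube area in a mixed cell culture, no cutoff stated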). The following applies: VEGF-stimulated ADSC/ECFC co-culture, at 10 µM, stronger effect = higher value.
Experiment [5] can be described thus: glucagon-like peptide 1 release enhancers, primary assay, NCI-H716 cell line, NPC library (AID 1117341;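 active = compound raises GLP1 secretion from the human gut endocrine cells, with no numeric limit stated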). The following applies: NCI-H716 cells, at 10 µM, stronger effect = higher value.
The nature of experiment [6]: HCT116 colon cancer cell growth inhibition, primary screen, CellTiter-Glo luminescence, NPC library (AID 1117342;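 active = compounds that lower survival of HCT116 colon cancer cells in the luminescence readout, no numeric limit stated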). To be noted: at 20 µM (top of the series).
Experiment [7] is described as follows: CellTiter-Glo luminescent readout of SW480 viability loss, NPC library primary (AID 1117343;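 active = compounds that lower viability of the colon cancer cells in the luminescence readout, with no numeric limit stated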). To be noted: CellTiter-Glo luminescence; at 20 µM (top of the series).
The nature of experiment [8]: decreased DLD-1 cellular survival, CellTiter-Glo luminescent readout, NPC compound collection, primary HTS (AID 1117346;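 active = compounds that lower survival of DLD-1 colon cancer cells in the luminescence readout, no cutoff given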). To be noted: DLD-1 viability, CellTiter-Glo luminescence; at 20 µM (top of the series).
Experiment [9] deals with 6-phosphogluconate dehydrogenase, decarboxylating (Homo sapiens) (UniProt P52209). In words: 6PGD enzyme inhibitors, primary screen, biochemical, human, recombinant enzyme, NADPH absorbance (AID 1159550;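 active = at least 20% inhibition of 6-phosphogluconate dehydrogenase activity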). To be noted: recombinant 6PGD, NADPH absorbance 341 nm; at 10 µM; stronger effect = higher value.
Experiment [10] is described as follows: sensitizers of A549 cells to miR-34 induction, primary screen, imaging, A549 dox-inducible miR-34, nuclei and caspase counts (AID 1347080;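 active = compounds whose cell count with miR-34 switched on is under 0.7 times the count with it off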). To be noted: A549 miR-34 inducible, Hoechst nuclei count, 48 h.
A short description of experiment [11]: survival rescue of mitochondrial mutant cells in low glucose, primary screen, MELAS cybrids, Rieske KO mouse fibroblasts, CellTiter-Glo (AID 1508586;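 active = mean z-score across replicates of 1.96 or higher in either the MELAS or the Rieske mutant cell line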;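 note: z relative to plate mean and SD of compound and empty wells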).
For experiment [12], the target named is NAD(+) hydrolase SARM1 (Homo sapiens) (UniProt Q6SZW1). Briefly: SARM1 TIR NADase inhibitors, cell lysate, NAD-Glo luminescence (AID 1508614;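 active = compound whose remaining NAD level is above about 45 nM, limit read from the data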;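 note: higher remaining NAD means stronger inhibition of SARM1 NADase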). To be noted: SAM-TIR HEK293T lysate NADase, at 1 µM, stronger effect = higher value.
For experiment [13], the target named is Mitogen-activated protein kinase 7 (Homo sapiens) (UniProt Q13164). In words: ERK5 transactivation activators in reporter cells, primary screen, cell-based, HTS (AID 1508626;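 active = luciferase signal above three times the same-plate solvent-only control wells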;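 note: luciferase driven by Gal4-ERK5 fusion binding five Gal4 sites before minimal TATA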). To be noted: HeLa Gal4-ERK5 transactivation, 18 h, at 5 µM, stronger effect = higher value.
A further experiment has as its system F380Y. Briefly: modulators of BK channel variants, profiling panel, selectivity assay, cell-based, U2OS BacMam, thallium flux, beta subunits (AID 1259406).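 Note: initial slope of Thallos dye fluorescence rise after thallium is added; log ratio against the mean of 0.3% DMSO vehicle wells on the same plate.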 The following applies: at 30 µM.
For a further experiment, the system named is F380Y/beta2Delta. Described as above. To be noted: at 30 µM.
Experiment [14] concerns the target Calcium-activated potassium channel subunit alpha-1 (Homo sapiens) + Leucine-rich repeat-containing protein 26 (Homo sapiens) (UniProt Q12791+Q2I0M4). Described as above. The following applies: F380Y/Slo1WT/gamma1, at 30 µM.
The test system of the next experiment is R275C. The experiment is described as above. The following applies: at 30 µM.
A further experiment relates to R275C/beta1. The description is as above. The following applies: at 30 µM.
Another experiment has as its system R275C/beta2Delta. Described as above. To be noted: at 30 µM.
The mark [15] stands for this setting: stronger effect = lower value, cell number ratio, induced over uninduced.
The mark [16] stands for this setting: measured here: relative caspase fold change +Dox/-Dox.
The mark [17] stands for this setting: measured here: total cells with miR-34 induction, stronger effect = lower value.
[18] abbreviates: measured here: total cells without miR-34 induction.
The mark [19] stands for this setting: MELAS cybrid survival, CellTiter-Glo 48 h, stronger effect = higher value.
The mark [20] stands for this setting: Rieske KO mouse fibroblast survival, CellTiter-Glo 72 h.

Several values for one entry are separate records, joined by “and”; a condition that tells them apart may be missing. Identical values can stand only once. More than one record can exist for a structure, and the calls need not agree. Activity calls are given as the source filed them.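 Rule for the calls, unless noted: active = thallium flux through the channel raised or lowered by more than 3 SD from vehicle-only wells, actives on both sides; inactive = the rest.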

6-phosphogluconate dehydrogenase, decarboxylating (Homo sapiens), sequence (P52209 whole entry, looked up): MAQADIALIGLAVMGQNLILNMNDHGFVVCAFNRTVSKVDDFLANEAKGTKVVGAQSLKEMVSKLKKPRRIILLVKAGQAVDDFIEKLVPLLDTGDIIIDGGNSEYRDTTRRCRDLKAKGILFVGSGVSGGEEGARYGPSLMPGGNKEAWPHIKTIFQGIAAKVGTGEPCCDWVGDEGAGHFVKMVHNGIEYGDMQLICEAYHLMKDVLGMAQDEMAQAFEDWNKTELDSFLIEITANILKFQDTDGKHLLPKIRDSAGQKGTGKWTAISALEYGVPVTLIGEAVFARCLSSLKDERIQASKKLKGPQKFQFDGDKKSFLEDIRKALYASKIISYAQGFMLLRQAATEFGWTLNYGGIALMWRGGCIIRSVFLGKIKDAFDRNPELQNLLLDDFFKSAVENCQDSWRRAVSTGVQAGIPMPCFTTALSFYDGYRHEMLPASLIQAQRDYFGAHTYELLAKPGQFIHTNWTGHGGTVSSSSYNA
Mitogen-activated protein kinase 7 (Homo sapiens), sequence (Q13164 whole entry, looked up, the tested form may be a part): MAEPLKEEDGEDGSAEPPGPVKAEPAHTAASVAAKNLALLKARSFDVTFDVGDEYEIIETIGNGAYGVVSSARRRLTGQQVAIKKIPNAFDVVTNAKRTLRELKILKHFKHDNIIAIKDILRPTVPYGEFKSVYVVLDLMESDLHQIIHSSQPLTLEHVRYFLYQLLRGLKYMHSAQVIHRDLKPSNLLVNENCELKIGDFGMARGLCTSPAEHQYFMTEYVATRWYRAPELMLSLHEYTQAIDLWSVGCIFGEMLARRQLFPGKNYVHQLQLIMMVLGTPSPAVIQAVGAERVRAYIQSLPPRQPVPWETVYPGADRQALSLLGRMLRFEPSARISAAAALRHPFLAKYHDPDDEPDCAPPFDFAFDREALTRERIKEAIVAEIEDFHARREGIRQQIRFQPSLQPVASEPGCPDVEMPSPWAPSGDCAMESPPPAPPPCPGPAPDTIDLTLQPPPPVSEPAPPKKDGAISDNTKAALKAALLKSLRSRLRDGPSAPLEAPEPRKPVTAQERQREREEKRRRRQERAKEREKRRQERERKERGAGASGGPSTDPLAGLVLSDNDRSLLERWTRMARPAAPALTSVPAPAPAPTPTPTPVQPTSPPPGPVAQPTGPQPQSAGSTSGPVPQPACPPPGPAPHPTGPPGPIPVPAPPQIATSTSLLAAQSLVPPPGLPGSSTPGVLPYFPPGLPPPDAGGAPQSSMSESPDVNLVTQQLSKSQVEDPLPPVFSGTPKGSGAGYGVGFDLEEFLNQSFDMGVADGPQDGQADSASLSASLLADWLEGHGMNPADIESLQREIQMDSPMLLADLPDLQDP
Calcium-activated potassium channel subunit alpha-1 (Homo sapiens) + Leucine-rich repeat-containing protein 26 (Homo sapiens), sequence (Q2I0M4 whole entry, looked up, one chain of several): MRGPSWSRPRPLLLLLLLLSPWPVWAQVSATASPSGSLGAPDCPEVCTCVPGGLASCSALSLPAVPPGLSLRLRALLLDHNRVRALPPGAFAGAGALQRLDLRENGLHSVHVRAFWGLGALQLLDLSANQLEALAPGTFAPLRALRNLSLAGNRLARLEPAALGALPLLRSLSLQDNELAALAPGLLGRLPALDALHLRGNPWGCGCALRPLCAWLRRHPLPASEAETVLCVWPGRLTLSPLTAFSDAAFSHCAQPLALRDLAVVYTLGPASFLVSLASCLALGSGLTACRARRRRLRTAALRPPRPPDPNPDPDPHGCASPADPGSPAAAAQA
NAD(+) hydrolase SARM1 (Homo sapiens), sequence (Q6SZW1 whole entry, looked up, the tested form may be a part): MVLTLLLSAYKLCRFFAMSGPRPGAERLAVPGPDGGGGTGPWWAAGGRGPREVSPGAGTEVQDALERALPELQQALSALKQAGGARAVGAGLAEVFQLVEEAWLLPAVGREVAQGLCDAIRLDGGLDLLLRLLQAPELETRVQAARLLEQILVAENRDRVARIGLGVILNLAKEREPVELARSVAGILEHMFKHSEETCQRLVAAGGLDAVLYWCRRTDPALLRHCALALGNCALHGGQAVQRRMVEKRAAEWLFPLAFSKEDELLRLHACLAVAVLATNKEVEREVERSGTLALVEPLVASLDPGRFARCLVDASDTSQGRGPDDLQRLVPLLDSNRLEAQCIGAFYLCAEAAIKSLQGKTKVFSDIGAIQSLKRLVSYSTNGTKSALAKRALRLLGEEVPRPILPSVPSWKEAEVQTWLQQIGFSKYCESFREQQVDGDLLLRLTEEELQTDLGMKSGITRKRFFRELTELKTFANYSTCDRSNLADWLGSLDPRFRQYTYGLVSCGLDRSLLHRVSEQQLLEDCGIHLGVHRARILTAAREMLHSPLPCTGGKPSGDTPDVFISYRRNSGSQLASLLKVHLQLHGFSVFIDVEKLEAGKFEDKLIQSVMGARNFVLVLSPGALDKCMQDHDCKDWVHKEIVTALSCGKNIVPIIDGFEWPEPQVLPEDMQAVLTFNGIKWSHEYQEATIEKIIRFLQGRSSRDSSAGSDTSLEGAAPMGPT

Take `CN(C)CC/C=C1\c2ccccc2COc2ccccc21`: the nuclear beta-catenin stimulation is -0.4% (inactive) in [1] (at 10 µM) and 0.3% in experiment [1] (stimulation, at 2 µM). Further, the insulin secretion stimulation in experiment [2] was -0.9% (inactive). Also, the viability decrease in experiment [3] was -44.3% (inactive). The tube area decrease in experiment [4] is -0.9% (inactive). For the same compound, the GLP1 secretion stimulation in [5] was 5.2% (inactive). Besides, in [6], the inhibition of viability was 12% (inactive). In addition, the results for the viability decrease (inhibition) in experiment [7] and in [8] were 54.8% (active) and -3.7% (inactive), respectively. In addition, the inhibition in [9] is 2.99% (inactive). Moreover, the fold change in experiment [10] (setting [15]) is 0.953 (inactive) and 0.908 (inactive) and 0.946 (inactive); in experiment [10] (setting [16]) it was 1.39 and 2.7 and 1.08. The cell count in experiment [10] (setting [17]) was 9160 and 8980 and 8750; in [10] (setting [18]), 9610 and 9880 and 9250. Also, the z-score in [11] (setting [19]) was 0.295 (inactive); in experiment [11] (setting [20]), 0.581. In experiment [12], the remaining NAD is 10 nM (inactive). For the same compound, the luciferase signal in experiment [13] was 96 AU (inactive). Also, the log fold change Tl+ flux was 0.0501 (inactive) with F380Y; 0.0812 (active) in the experiment with F380Y/beta2Delta; 0.0287 (inactive) in experiment [14]; -0.0142 (inactive) in the experiment with R275C; 0.119 (active) with R275C/beta1; 0.0609 (inactive) in the experiment on R275C/beta2Delta.

In the case of `CC(C)C1CCC(C(=O)N[C@H](Cc2ccccc2)C(=O)O)CC1` (some centres not stated), the nuclear beta-catenin stimulation in experiment [1] (at 10 µM) was -0.5% (inactive); in [1] (stimulation, at 2 µM), 0.2%. Moreover, the insulin secretion stimulation in experiment [2] is 49.4% (active). Besides, in experiment [3], the viability decrease is -22.6% (inactive). Further, in experiment [4], the tube area decrease was -2.3% (inactive). Moreover, in [5], the GLP1 secretion stimulation was 2.1% (inactive). In addition, the inhibition of viability in [6] was -6.47% (inactive). The viability decrease (inhibition) is 1% (inactive) in experiment [7] and -23.8% (inactive) in experiment [8]. Also, the inhibition in [9] was 0.904% (inactive). Besides, the fold change is 0.871 (inactive) in experiment [10] (setting [15]) and 1.37 in experiment [10] (setting [16]). Moreover, the cell count in [10] (setting [17]) came to 8810; in experiment [10] (setting [18]), 10100. The z-score in experiment [11] (setting [19]) is -0.215 (inactive) and -1.18 (inactive); in [11] (setting [20]) it was -0.618 and -0.816. Further, the remaining NAD in [12] is 10 nM (inactive). In addition, the luciferase signal in [13] is 80 AU (inactive). For the same compound, the log fold change Tl+ flux in the experiment on F380Y was -0.00809 (inactive); in the experiment with F380Y/beta2Delta it was 0.0541 (inactive); in experiment [14], 0.0401 (inactive); with R275C it was -0.00833 (inactive); in the experiment on R275C/beta1 it was 0.0383 (inactive); with R275C/beta2Delta it was 0.0438 (inactive).

`CC(C)Oc1ccc2c(=O)c(-c3ccccc3)coc2c1`: the nuclear beta-catenin stimulation in [1] (at 10 µM) is 1.8% (inactive) and 1% (inactive); in experiment [1] (stimulation, at 2 µM), -1.4% and 0.1%. In addition, the insulin secretion stimulation in experiment [2] was 1.75% (inactive) and -0.3% (inactive). Besides, the viability decrease in [3] was 45.8% (inactive) and -14.2% (inactive). In addition, the tube area decrease in experiment [4] was -10.2% (inactive) and -25.5% (inactive). In addition, the GLP1 secretion stimulation in experiment [5] was -2.3% (inactive) and -2.1% (inactive). Besides, in [6], the inhibition of viability was 75.7% (active) and 54.6% (active). Besides, the viability decrease (inhibition) is 58.3% (active) and 71% (active) in [7]; 38.2% (inactive) and 30.5% (inactive) in experiment [8]. Also, the inhibition in experiment [9] is 8.55% (inactive). Further, the fold change in experiment [10] (setting [15]) was 0.928 (inactive) and 0.917 (inactive); in [10] (setting [16]), 1.09 and 1.31. Besides, the cell count in [10] (setting [17]) is 8700 and 8850; in experiment [10] (setting [18]), 9370 and 9660. Also, the z-score in [11] (setting [19]) is -0.279 (inactive) and 1.99 (active); in experiment [11] (setting [20]) it was 0.976 and 0.611. Further, the remaining NAD in experiment [12] was 10 nM (inactive). Also, the luciferase signal in [13] is 56 AU (inactive). The log fold change Tl+ flux with F380Y is -0.0497 (inactive); in the experiment on F380Y/beta2Delta, -0.052 (inactive); in experiment [14], -0.0126 (inactive); in the experiment on R275C, -0.0788 (inactive); in the experiment with R275C/beta1, -0.122 (active); in the experiment on R275C/beta2Delta, -0.0975 (active).

In general, inhibition refers to the relative decrease from the control value, in per cent.
